One assay addresses BARX2. As to the kind of experiment: pooled miR-30 sensor sort-seq; sequence = guide strand. To be noted: shRNA.
On to TTTCTCAAAGTAATCGCAGGTC, for which the sensor-assay potency score (higher = more potent) worked out at 0.887.
Consider TGTTCCGTCTCTGACTCGCTGC, for which the sensor-assay potency score (higher = more potent) is -0.452.
Still for that read-out and setting: with TCAGCTTCAATCTCTTCTGATG the figure was -1.18; with TAATCGCAGGTCTCCTTGGAGA, -1.07.
Same read-out and setting: with TCGTCGATCATGAAAGTCTTGT the figure was -0.832; with TCAATCTCTTCTGATGTGGGGA, 0.111.
For the sequence TTTAAGAACCATTTTCTTCCAT, the sensor-assay potency score (higher = more potent) was 0.594.
On the same count and under the same terms, the value for TTGACAAATACTTCTGCTTCTG was -0.22.

The next assay concerns the target BAX. The assay is described as above. To be noted: shRNA.
As for TTGAGACACTCGCTCAGCTTCT, the sensor-assay potency score (higher = more potent) was -0.529.
On the same count and under the same terms, with TCTTGGTGGACGCATCCTGAGG the figure was -1.92.
On the same count and under the same terms, the value for TTGAGCACCAGTTTGCTGGCAA was 0.213.
On to ATGATCTGCTCAGAGCTGGTGG, for which the sensor-assay potency score (higher = more potent) is -1.15.
Still for that read-out and setting: the value for AATCATCCTCTGCAGCTCCATG was -1.42; that for ATGCGCTTGAGACACTCGCTCA was -1.61.
Still for that read-out and setting: the value for TTCTTGGTGGACGCATCCTGAG was -1.72; that for TTGGATCCAGCCCAACAGCCGC was -1.52; that for TGCGCTTGAGACACTCGCTCAG was 0.0222.
For the sequence TCGATCCTGGATGAAACCCTGA, the sensor-assay potency score (higher = more potent) is -0.785.
Still for that read-out and setting: with TTCATGATCTGCTCAGAGCTGG the figure was 0.0889; with TAGGAGAGGAGGCCGTCCCAAC, -1.61.
The same measure, in the same setting: the value for TTACTGTCCAGTTCGTCCCCGA was -0.0654; that for ATCAGTTCCGGCACCTTGGTGC was -0.369.
Take TGATGGTTCTGATCAGTTCCGG: the sensor-assay potency score (higher = more potent) is -0.352.
On the same count and under the same terms, with TCGGAAAAAGACCTCTCGGGGG the figure was -0.669; with TACTGTCCAGTTCGTCCCCGAT, -0.951.
In the case of TCATGATCTGCTCAGAGCTGGT, the sensor-assay potency score (higher = more potent) was -1.61.
On the same count and under the same terms, the value for TTGCCGTCAGAAAACATGTCAG was -0.725; that for AAACATGTCAGCTGCCACTCGG was -0.504.
AACATGTCAGCTGCCACTCGGA: the sensor-assay potency score (higher = more potent) is -1.25.
On the same count and under the same terms, with TAGAAAAGGGCGACAACCCGGC the figure was -0.132.

Another assay deals with BBC3. Described as above. To be noted: shRNA.
Regarding TTGTCTCCGCCGCTCGTACTGT, the sensor-assay potency score (higher = more potent) was -1.
Same read-out and setting: the value for TCGTACTGTGCGTTGAGGTCGT was 0.393; that for TACAGGACCCTCCAGGGTGAGG was -1.57; that for TGTGCGTTGAGGTCGTCCGCCA was -0.785.
Same read-out and setting: the value for TGCTCCTCTTGTCTCCGCCGCT was -1.11.
With TACAGTATCTTACAGGCTGGGC, the sensor-assay potency score (higher = more potent) was -0.231.
The same measure, in the same setting: the value for TGCTCCGCCAGCGAGAGCGAGG was -2.06; that for TCCGCCGCTCGTACTGTGCGTT was -1.32; that for TATACAGTATCTTACAGGCTGG was -0.558.
The same measure, in the same setting: the value for TGCGTTGAGGTCGTCCGCCATC was -1.7.

Source of the values: the OligoGym collection.
Note: reference of the scale not given here.
